Results on 29 compounds are retold here after PubChem BioAssay (Tox21).

Assay [1] deals with Acetylcholinesterase (Homo sapiens) (UniProt P22303). As to the kind of experiment: Acetylcholinesterase (AChE) small molecule antagonists: colormetric cell-based qHTS assay (AID 1347395). Also: nearly all actives have a fitted effect of over 30% in size. Also: potency is read from the fitted curve at half-maximal effect. Summed up: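 Neuroblastoma line SH-SY5Y supplied the enzyme; cells were preincubated with compound for 30 min at 37 C and 5% CO2. Acetylthiocholine with DTNB was then added for 90 min at 37 C, and thiocholine was measured by colour.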
Sequence of Acetylcholinesterase (Homo sapiens) (P22303 whole entry, looked up): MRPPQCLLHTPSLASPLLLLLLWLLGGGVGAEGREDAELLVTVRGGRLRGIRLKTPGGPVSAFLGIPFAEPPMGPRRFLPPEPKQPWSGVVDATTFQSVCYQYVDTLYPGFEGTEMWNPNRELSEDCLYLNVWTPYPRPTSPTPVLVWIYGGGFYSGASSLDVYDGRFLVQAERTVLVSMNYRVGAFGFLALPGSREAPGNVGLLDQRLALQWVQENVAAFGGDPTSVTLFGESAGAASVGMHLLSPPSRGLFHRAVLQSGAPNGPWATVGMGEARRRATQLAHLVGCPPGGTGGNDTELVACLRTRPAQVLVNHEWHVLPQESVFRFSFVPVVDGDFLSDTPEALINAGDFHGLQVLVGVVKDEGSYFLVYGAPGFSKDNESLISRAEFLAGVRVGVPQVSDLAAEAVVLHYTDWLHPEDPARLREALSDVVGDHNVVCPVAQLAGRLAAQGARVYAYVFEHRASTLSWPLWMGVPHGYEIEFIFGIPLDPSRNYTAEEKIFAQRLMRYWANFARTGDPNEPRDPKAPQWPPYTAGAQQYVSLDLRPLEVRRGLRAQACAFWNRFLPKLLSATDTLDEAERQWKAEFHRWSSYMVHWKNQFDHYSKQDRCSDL
A general note: In qHTS, concentration-response curves come from the screen itself.

For assay [2] the target is unchanged. The assay can be described thus: Acetylcholinesterase (AChE) small molecule antagonists: enzyme-based qHTS assay (AID 1347397). Also: nearly all actives have a fitted effect of over 55% in size. Also: potency is read from the fitted curve at half-maximal effect. The settings on record: Potency: AChE enzyme activity inhibition; outcome: AChE enzyme activity inhibition. Summed up: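 In this quantitative HTS, compounds from the Tox21 10K collection were preincubated 30 min at ambient temperature with recombinant human AChE dispensed at 50 mU/mL. Hydrolysis of acetylthiocholine was then followed for 10 min by DTNB colour development.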

Assay [3] has the same target. The assay can be described thus: Acetylcholinesterase (AChE) small molecule antagonists: enzyme-based qHTS assay with human liver microsomes (AID 1347399). Also: nearly all actives have a fitted effect of over 60% in size. Conditions: Potency: qHTS inhibition; outcome: qHTS inhibition. Summed up:
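Recombinant human AChE (50 mU/mL in the enzyme mix) and human liver microsomes (0.25 mg/mL final) were preincubated with compound and NADPH (0.25 mg/mL final) for 30 min at 37 C. Acetylthiocholine/DTNB was then added; thiocholine was read colorimetrically after 10 min at room temperature.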

A short description of assay [4]: qHTS assay for small molecule agonists of the p53 signaling pathway (AID 651631). Also: nearly all actives have a fitted effect of over 15% in size. Summed up: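 Stably transfected HCT-116 cells (beta-lactamase behind p53 response elements) get compounds after a 5 h settling period; 16 h later at 37 °C, FRET substrate is loaded and fluorescence read after 2 h.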
The next assay concerns the target Aromatase (Homo sapiens) (UniProt P11511). The assay can be described thus: qHTS assay to identify aromatase inhibitors (AID 743083; active = well fitted inhibition curve with a large enough effect in the repeat runs; also: series mostly up to about 70 µM; nearly all actives have a fitted effect of over 55% in size).
For assay [5], the target named is Acetylcholinesterase (Homo sapiens) (UniProt P22303). The assay can be described thus: Acetylcholinesterase (AChE) small molecule antagonists: fluorescence cell-based qHTS assay (AID 1347398). Also: nearly all actives have a fitted effect of over 50% in size. Also: potency is read from the fitted curve at half-maximal effect. The settings on record: Potency: AChE activity; outcome: AChE activity. Summed up:
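Cells (SH-SY5Y) attached overnight, were dosed with compound or DMSO vehicle for 30 min at 37 C, and then incubated 40 min at room temperature with acetylthiocholine and Thiolite Green; green fluorescence indexed AChE activity.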

A short description of assay [6]: qHTS assay for small molecule activators of the heat shock response signaling pathway (AID 743210; active = well fitted activation curve with a large enough effect in the signal ratio in the repeat runs, with a control signal flat, not every such curve was filed as active; the % refers to the signal ratio; also: series mostly up to about 63 µM). From the text: U.S. Tox21 Program National Center for Advancing Translational Sciences [NCATS] NIH Chemical Genomics Center [NCGC] U.S. Environmental Protection Agency [EPA] National Institutes of Environmental Health Sciences [NIEHS] National Toxicology Program [NTP] U.S. Food and Drug Administration [FDA] Tox21 Assay Overview: Various chemicals, environmental and physiological stress conditions may lead to the activation of heat shock response/ unfolded protein response (HSR/UPR). There are three heat shock transcription factors (HSFs) (HSF-1, -2, and -4) mediating transcriptional regulation of the human HSR. To identify the compounds that activate HSR signaling, HSE-bla HeLa cell line (Invitrogen, Carlsbad, CA, USA) containing a beta-lactamase reporter gene under the control of the heat shock response elements was used to screen the Tox21 10K compound library.
Tox21 Assay Protocol Summary: The CellSensor HSE-bla HeLa cells (Invitrogen, Carlsbad, CA, USA) were dispensed at 1500 cells/6uL/well into 1536-well black wall/clear bottom plates using a Multidrop combi (Thermo Fisher Scientific, Waltham, MA) dispenser. […] After 1 uL of LiveBLAzerTM B/G FRET substrate was added using a Flying Reagent Dispenser (Beckman Coulter, Indianapolis, IN, USA), the plates were incubated at room temperature for 2.5 h, and fluorescence intensity was measured by an Envision plate reader (PerkinElmer, Shelton, CT).

Assay [7] deals with Peroxisome proliferator-activated receptor delta (Homo sapiens) (UniProt Q03181). The assay can be described thus: qHTS assay to identify small molecule antagonists of the peroxisome proliferator-activated receptor delta (PPARd) signaling pathway (AID 743215; active = well fitted inhibition curve with a large enough effect in the signal ratio in the repeat runs, not every such curve was filed as active; the % refers to the signal ratio;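 also: cells stimulated with agonist L165041 at 300 nM final during compound exposure; series mostly up to about 62 µM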). Summed up:
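Fluorescence from cleaved LiveBLAzer B/G FRET substrate (2 h, room temperature) reports PPARd-driven beta-lactamase in HEK293H UAS-bla cells. Cells had been treated 17 h at 37 C with compound plus 300 nM final L165041.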

Several values for one entry are separate records, joined by “and”; a condition that tells them apart may be missing. Identical values can stand only once. Unmarked numbers belong to inactive results. Inconclusive results are not listed. Activity calls are given as the source filed them. Unless noted, calls follow the shape of the full dose curve.
% is scaled to controls: 0 for no effect and ±100 for the full control effect.

Sequence of Aromatase (Homo sapiens) (P11511 whole entry, looked up): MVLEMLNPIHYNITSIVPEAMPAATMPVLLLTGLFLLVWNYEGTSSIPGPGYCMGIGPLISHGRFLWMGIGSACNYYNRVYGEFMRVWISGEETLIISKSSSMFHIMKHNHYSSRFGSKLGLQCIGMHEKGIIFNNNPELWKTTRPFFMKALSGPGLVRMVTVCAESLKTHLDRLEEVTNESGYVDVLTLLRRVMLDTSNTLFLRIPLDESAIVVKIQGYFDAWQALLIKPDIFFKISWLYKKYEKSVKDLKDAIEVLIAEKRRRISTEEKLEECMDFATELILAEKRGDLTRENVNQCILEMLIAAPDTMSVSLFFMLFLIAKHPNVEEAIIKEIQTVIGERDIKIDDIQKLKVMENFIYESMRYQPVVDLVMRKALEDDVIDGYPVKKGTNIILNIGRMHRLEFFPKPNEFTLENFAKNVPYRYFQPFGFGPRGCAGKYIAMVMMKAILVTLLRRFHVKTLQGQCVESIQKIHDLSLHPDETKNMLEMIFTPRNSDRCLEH
Sequence of Peroxisome proliferator-activated receptor delta (Homo sapiens) (Q03181 whole entry, looked up): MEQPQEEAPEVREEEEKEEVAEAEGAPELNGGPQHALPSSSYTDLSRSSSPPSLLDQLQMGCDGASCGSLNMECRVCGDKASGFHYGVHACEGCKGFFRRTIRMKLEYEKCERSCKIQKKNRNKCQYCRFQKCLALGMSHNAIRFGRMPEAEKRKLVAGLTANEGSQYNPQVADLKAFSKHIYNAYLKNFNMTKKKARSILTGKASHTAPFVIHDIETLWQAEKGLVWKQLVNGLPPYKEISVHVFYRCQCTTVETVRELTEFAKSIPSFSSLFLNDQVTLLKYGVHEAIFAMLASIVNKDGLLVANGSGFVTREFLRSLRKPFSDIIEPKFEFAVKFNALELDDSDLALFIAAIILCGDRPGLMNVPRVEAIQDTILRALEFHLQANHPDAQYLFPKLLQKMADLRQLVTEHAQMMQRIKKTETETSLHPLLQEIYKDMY

In the case of `Oc1ccc(C2(c3ccc(O)cc3)CC3CC2C2CCCC32)cc1` (centres undefined), the Potency result in assay [1] and in assay [3] was “inactive” each time. The Potency in assay [2] was 76.5 µM (active).

For `Cc1ccc(N)cc1[N+](=O)[O-]`, the Potency result (in assay [4]; in the assay with Aromatase (Homo sapiens); in assay [1]; in assay [2]; in assay [5]; in assay [3]) was “inactive” in each case.

Turning to `Nc1cc(C(F)(F)F)ccc1S`, the Potency result in assay [1], in assay [2] and in assay [3] was “inactive” throughout.

Consider `CC(S)C(C)S` (centres undefined), for which the Potency result in assay [1], in assay [2], in assay [5] and in assay [3] was “inactive” throughout.

`CC(=O)CC(C)C`: the Potency result (in assay [4]; in the assay with Aromatase (Homo sapiens); in assay [1]; in assay [2]; in assay [5]; in assay [3]) was “inactive” throughout. Besides, the compound was classed as inactive in assay [6].

Turning to `OCCN1CCN(CCCN2c3ccccc3Sc3ccc(C(F)(F)F)cc32)CC1`, the Potency result in assay [1], in assay [2] and in assay [3] was “inactive” each time.

Regarding `C/C=C/C(=O)CC`, the activity, negative = inhibition in assay [1] is 0.402% [at 23.6 µM]. The activity change, negative = inhibition is 0.0718% [at 23.6 µM] in assay [2], -7.93% [at 23.8 µM] in assay [5] and -3.23% [at 23.6 µM] in assay [3].

In the case of `C[N+]12CCC(CC1)C(OC(=O)C(O)(c1ccccc1)c1ccccc1)C2` (centres undefined), the Potency entry (in assay [4]; with Aromatase (Homo sapiens); in assay [1]; in assay [2]; in assay [5]; in assay [3]) was “inactive” throughout. Moreover, in assay [7], the outcome was inactive.

For `NC(=O)n1c(O)c(C(=O)c2cccs2)c2cc(Cl)ccc21`, the Potency entry in assay [1], in assay [2] and in assay [3] was “inactive” each time.

`CC(C(O)c1ccccc1)N(C)CCOC(c1ccccc1)c1ccccc1` (centres undefined): the Potency result in assay [1], in assay [2] and in assay [3] was “inactive” throughout.

For `Cc1ccc(O)c(N)c1`, the Potency result in assay [1], in assay [2] and in assay [3] was “inactive” in each case.

For `CSc1ccc(C(=O)c2[nH]c(=O)[nH]c2C)cc1`, the Potency result in assay [1], in assay [2] and in assay [3] was “inactive” throughout.

For `CCN(CC)CCCC(C)Nc1ccnc2cc(Cl)ccc12` (centres undefined), the Potency was 9.52 µM (active) in assay [1] and 3.79 µM (active) in assay [5]. For the same compound, the activity change, negative = inhibition is -3.67% [at 10.5 µM] in assay [2]; -0.628% [at 10.5 µM] and -0.0844% [at 23.6 µM] in assay [3].

With `O=C(O)c1cccc(C(=O)O)c1C(=O)O`, the Potency result in assay [1], in assay [2] and in assay [3] was “inactive” throughout.

`CC1=CCCC(C)(C)C12CCC(C)O2` (centres undefined): the Potency entry in assay [1], in assay [2], in assay [5] and in assay [3] was “inactive” throughout.

Regarding `c1ccc(-c2ccc(-c3ccccc3)cc2)cc1`, the Potency result with Aromatase (Homo sapiens) is “inactive”. Moreover, the activity, negative = inhibition in assay [1] was -0.11% [at 23.6 µM]. Moreover, the activity change, negative = inhibition is 0% [at 23.6 µM] in assay [2], 6.58% [at 23.8 µM] in assay [5] and 0.417% [at 23.6 µM] in assay [3].

Regarding `O=C(CCBr)N1CCN(C(=O)CCBr)CC1`, the Potency entry in assay [1], in assay [2] and in assay [3] was “inactive” in each case.

`CCCCCCCC/C=C\CCCCCCCC(=O)OCC`: the Potency result in assay [1], in assay [2] and in assay [3] was “inactive” throughout.

On to `C/C(=N/NC(=O)c1ccncc1)C(=O)O`, for which the Potency result in assay [1], in assay [2] and in assay [3] was “inactive” in each case.

For the compound `CCOc1ccc(C(=O)OCCN(CC)CC)cc1`, the Potency entry in assay [1], in assay [2] and in assay [3] was “inactive” throughout.

For the compound `Cc1ncc([C@@H](CCCCCCc2ccc3c(n2)NCCC3)CC(=O)O)cn1`, in assay [1], the Potency is 56.4 µM (active). In addition, the Potency result in assay [2] and in assay [3] was “inactive” each time.

As to `OCc1cc(C(O)CNCCCCCCOCCCCc2ccccc2)ccc1O` (centres undefined), the Potency entry in assay [1], in assay [2] and in assay [3] was “inactive” throughout.

Regarding `CC(C(O)c1ccc(O)cc1)N1CCC(Cc2ccccc2)CC1` (centres undefined), the Potency result in assay [1], in assay [2] and in assay [3] was “inactive” each time.

As for `COc1ccc2cc(C=O)ccc2c1`, the Potency entry in assay [1], in assay [2] and in assay [3] was “inactive” in each case.

For the compound `CCOc1cc(N)c(Cl)cc1C(=O)NCC1CN(Cc2ccc(F)cc2)CCO1` (centres undefined), the Potency entry in assay [1], in assay [2] and in assay [3] was “inactive” throughout.

For `CN(C[C@@H](CC[N+]12CCC(C3CCCCC3)(CC1)CC2)c1ccc(Cl)c(Cl)c1)C(=O)c1cc(C(F)(F)F)cc(C(F)(F)F)c1`, the call in assay [1] and in assay [3] was inactive. For the same compound, the Potency in assay [2] was 7.96 µM (active).

For the compound `O=C1[C@H]2CCCC[C@H]2C(=O)N1CCCCN1CCN(c2nsc3ccccc23)CC1`, the Potency entry in assay [1], in assay [2] and in assay [3] was “inactive” in each case.

With `CC1=C(/C=C/C(C)=C/C=C/C(C)=C/C=O)C(C)(C)CCC1`, the Potency result in assay [1], in assay [2] and in assay [3] was “inactive” each time.

Consider `NC1[C@H]2CN(c3nc4c(cc3F)c(=O)c(C(=O)O)cn4-c3ccc(F)cc3F)C[C@@H]12` (some centres undefined), for which the compound was classed as inactive in assay [1], in assay [2] and in assay [3].
